Only some compounds are listed: those with a hit (about 21% of all), similar ones and a draw of the others.
Cycloheximide cs – Cycloheximide Counterscreen for Small Molecule Inhibitors of Shiga Toxin | cell reporter, cycloheximide protein synthesis inhibition counterscreen | max response, % | 300,000 compounds, 12% hits | AID 2314, 2010; in the data active = max response mostly above about 13%, no sharp cut-off; inactive = mostly below about 14%; note: read at 38.3 µM for the half of the compounds with a filed dose; 0% is about no effect
HCMV antiviral – qHTS Assay for inhibitors of the human cytomegalovirus (HCMV) | activity change, negative = inhibition, % at 57.5 µM | 410,000 compounds, 4.5% hits | HFF cells, HCMV-luciferase reporter, 72 h; hits give low values; in the data active = activity change below about -60%; inconclusive = no clear call, values can overlap the other calls; inactive = above about -39%; note: % is set by controls: 0 for no effect and ±100 for the full control effect
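Two compound doses tested in HFFs infected with HCMV-luciferase, MOI 1 PFU/cell, 72 h at 37C. Lysate luminescence read with OneGlo; data normalized against buffer-only and 10uM Salinomycin inhibitor controls.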
HCV inhibitor – qHTS Assay for Inhibitors of Hepatitis C Virus (HCV) | Huh7.5.1 HCVcc-Cre infection, luciferase reporter, 44 h | Potency, µM (doses to about 41.8 µM), without a hit: at the top dose activity change, negative = inhibition, most hits filed as inhibitors | 340,000 compounds, 3.4% hits; note: potency is the fitted concentration of half-maximal effect; % is set by controls: 0 for no effect and ±100 for the full control effect
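After 44 h co-culture of compound, cells and HCVcc-Cre (~0.5 moi), substrate is added for 15 min at room temperature and luciferase measured over 15 sec. Cells were seeded at 1,000/well and pre-cultured 4 h.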
Pf growth 48h – Primary qHTS for delayed death inhibitors of the malarial parasite plastid, 48 hour incubation; P. falciparum luciferase growth in erythrocytes, 48 h; Potency, µM (titrated, usually from 28.7 µM), inactives show at the top dose activity change, negative = inhibition, hits mostly inhibitors; 310,000 compounds, 5.9% hits; note: potency is the fitted concentration of half-maximal effect; % is set by controls: 0 for no effect and ±100 for the full control effect
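Parasite viability was followed by luminescence of a genomically integrated firefly luciferase. Cultures held 0.1% parasitemia at 2% hematocrit (final), incubated under 5% CO2 at 37 C.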
Pf growth 96h – Primary qHTS for delayed death inhibitors of the malarial parasite plastid, 96 hour incubation. P. falciparum luciferase reporter growth, 96 h. Potency, µM (doses to about 28.7 µM), inactives show at the highest dose activity change, negative = inhibition, hits mostly inhibitors. 320,000 compounds, 6.9% hits; note: potency is the fitted concentration of half-maximal effect; % is set by controls: 0 for no effect and ±100 for the full control effect
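Parasite growth measured via integrated firefly luciferase reporter in P. falciparum. Infected erythrocytes at 2% hematocrit, 0.05% parasitemia final were treated 96 hours at 37 C under 5% CO2, and luminescence was read.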
Shiga inhibitor – A qHTS for Small Molecule Inhibitors of Shiga Toxin; AID 2315, 2010; inhibition, % at 38.7 µM; 290,000 compounds, 9.2% hits; Vero cells, Shiga toxin protein synthesis inhibition reporter; in the data active = inhibition mostly above about 28%, no sharp cut-off; inactive = mostly below about 43%; note: 0% is about no effect
Numbers without * were called inactive; ? = inconclusive; / = not tested or not shown; + = active, no number; ! = repeats disagree. Unless noted, calls come from the whole dose curve; as a rule, active = well fitted inhibition curve with a large enough effect; inconclusive = small, poorly fitted or top-dose-only effect, or another doubt; inactive = no such curve, though single readings can be large or run the other way.

SMILES | Cycloheximide cs | HCMV antiviral | HCV inhibitor | Pf growth 48h | Pf growth 96h | Shiga inhibitor
COc1cc(NC(=O)CN2CCCN(S(=O)(=O)c3ccc(F)cc3)CC2)cc(OC)c1 | / | -3.8 | / | / | / | /
COC(=O)NC(NC(=S)Nc1cccc(C)c1)C(Cl)(Cl)Cl (stereo unspecified) | -3.0 | -33.6 | -15.8% | ? | -22.1% | 10.2
CS(=O)(=O)N1CCN(c2ccccc2NC(=O)c2ccc(-c3ccc(Br)cc3)o2)CC1 | 1.5 | 0.0 | 6.31µM* | ? | / | -7.2
COc1ccc2c(C)cc(N3CCN(c4ccc(F)cc4)CC3)nc2c1 | -3.0 | 6.9 | -18.4% | ? | / | -5.4
CSc1ccccc1C(=O)C1CCCN(C(=O)c2cc(C(C)C)no2)C1 (stereo unspecified) | -1.1 | -7.0 | ? | -1.1% | -7.7% | 26.9
CCOc1ccc(CNC(=O)c2cnc3c(C)cccn3c2=O)cc1 | / | -1.0 | / | / | / | /
COc1cc(C=O)ccc1OCCCOc1ccccc1C(=O)O | -8.0 | 26.4 | -13.0% | 54.2% | 127.8% | -26.7
COc1ccc(C(O)(CCC(C)C)C(CN2CCOCC2)c2ccc(Cl)cc2)cc1 (stereo unspecified) | -2.6 | ? | ? | 1.65µM* | -23.9% | 4.9
CCCCCCCNC(=O)C1(CC2CC(c3cccc(Br)c3)=NO2)CCN(C(=O)Cc2ccc(F)cc2)CC1 (stereo unspecified) | / | / | -18.6% | 7.38µM* | 10.4µM* | /
Cc1ccc(OC(=O)c2cccc(S(=O)(=O)N3CCCC3)c2)c(-n2nc3ccccc3n2)c1 | 68.9* | -36.0 | 0.8% | 231.4% | -42.7% | +
CCOC(=O)c1cc(-c2ccccc2)nc2nc(N3CCCCC3)sc12 | -2.4 | -4.5 | -18.7% | -8.6% | 51.2% | -10.4
COc1cc(NS(=O)(=O)c2ccc3c(c2)oc(=O)n3C)cc(OC)c1OC | -6.4 | ? | 10µM* | / | ? | -5.2
On1ccccc1=S | / | -98.9* | 6.31µM* | 0.828µM* | 0.586µM* | /
COc1cccc(NC(=O)c2ccccc2-c2ccccc2C(=O)O)c1 | -2.5 | 72.5 | 2.0% | -1.3% | 27.8% | /
NCC12CC3CC(C1)CC(c1ccc(Cl)cc1)(C3)C2 | -9.3 | -39.8 | ? | ? | 17.6% | -23.6
O=C(NCc1cccc(Cl)c1)c1oc(=O)c2ccccc2c1-c1ccccc1 | / | -68.7* | / | / | / | /
CCCc1c(-c2ccc(F)cc2F)ncn1Cc1cccc(-c2ccccc2)c1 | / | -86.7* | / | / | / | /
CCOc1ccc(-c2nc3c(C#N)c[nH]n3c2NC2CCCC2)cc1 | / | -13.9 | / | / | / | /
Cc1ccc(-n2cccc2C(=S)N=P(N(C)C)(N(C)C)N(C)C)cc1 | -0.8 | -79.5* | ? | / | 35.3% | -16.1
CC(=O)c1cccc(NC(=O)c2ccc(S(=O)(=O)N3CCCC3)cc2)c1 | 6.6 | -5.9 | 0.8% | -3.1% | 25.3% | 35.2
Cc1cc(C)n(-c2cc(N3CCN(S(=O)(=O)c4ccc(Br)cc4)CC3)ccc2[N+](=O)[O-])n1 | -2.9 | 40.9 | ? | ? | ? | -7.8
COc1ccc(C(=O)/C(=C\N(C)C)n2nc(C)cc2C)cc1 | -1.9 | -18.4 | 10.1% | 11.5% | 25.8% | -7.7
O=C(Nc1ccc(N2CCOCC2)c(C(=O)O)c1)c1ccco1 | 6.0 | / | / | / | -102.8% | -6.7
COc1ccc(N(CCCN2C(=O)c3cccc4cccc(c34)C2=O)C(=O)c2cccc(OC)c2)cc1 | -7.5 | -12.1 | 11.2µM* | ? | ? | -8.1
CCc1cccc(C)c1NC(=O)CN1CCCN(Cc2ccccc2Cl)S1(=O)=O | / | + | / | / | / | /
SMILES | Cycloheximide cs | HCMV antiviral | HCV inhibitor | Pf growth 48h | Pf growth 96h | Shiga inhibitor
CCOC(=O)CCCNC(=O)CCNC(=O)c1ccc(OC(C)C)cc1 | 16.5* | 6.6 | 1.9% | -7.3% | / | 54.4*
Cn1nc(OC(=O)Nc2cccc(Cl)c2)cc1C(F)(F)F | 5.2 | -27.7 | -16.4% | / | ? | 15.5
CCN(CC(O)CON=C1c2ccccc2-c2ccccc21)S(=O)(=O)c1ccc(Cl)cc1 (stereo unspecified) | -0.2 | -31.1 | 10µM* | ? | ? | -13.3
CN1CCC(=O)N([C@H](CN=[N+]=[N-])c2ccccc2)CC1 | 22.9* | -37.4 | 6.0% | 47.9% | -3.8% | 19.6*
Cc1cc(C)c2c(CC(=O)N(Cc3ccccc3)C3CCS(=O)(=O)C3)coc2c1 (stereo unspecified) | / | 20.2 | / | / | / | /
Cc1cc(NC(=O)c2ccc(S(=O)(=O)N3CCc4ccccc43)cc2)no1 | 18.9 | ? | 25.2% | ? | ? | -13.3
O=C(O)c1ccc(N/N=C/c2cccc3cccnc23)cc1 | 48.6* | 54.8 | -3.2% | 212.0% | 150.3% | 83.1*
CCOC(=O)c1c(NC(=O)CN2CCCc3ccccc32)sc(C)c1CC | 6.5 | -19.9 | ? | ? | ? | 19.4
CCc1ccc(NC(=O)Cn2c(=O)n(CCCCC(=O)NCc3ccccc3Cl)c(=O)c3ccccc32)cc1 | / | 9.8 | / | / | / | /
CC(=O)c1ccc(NC(=O)CC(c2cccs2)N2Cc3ccccc3C2=O)cc1 (stereo unspecified) | / | 70.4 | / | / | / | /
O=C1C=C(N2CCCCC2)c2ccccc2C1=O | / | -97.1* | 7.08µM* | / | / | /
COc1cc2c(cc1OC)C(c1cc3ccccc3oc1=O)=NC(C)(C)C2 | 5.2 | -97.8* | ? | 8.28µM* | 141.3% | -6.9
O=C(CCCCCn1c(=S)[nH]c2ccc(N3CCOCC3)cc2c1=O)NCc1ccc(Cl)cc1 | 8.1 | -75.0* | -19.3% | 8.28µM* | 66.6% | -2.1
Cc1ccc(C(C)C)c(OCCSc2nc(-c3ccccc3F)nc3cc(=O)[nH]n23)c1 | / | -9.9 | / | / | / | /
N#C/C(=C\c1c(Cl)cccc1Cl)c1nn(-c2ccccc2)c(-n2cccc2)c1C#N | 1.4 | ? | -21.5% | ? | ? | -1.3
Fc1ccc(NC(=S)NC2CC3CCCC(C2)N3Cc2cccs2)cc1 (stereo unspecified) | -3.7 | -11.0 | 2.1% | ? | 1.6% | -29.8
COc1cc2[nH]c(C(=O)N3CCN(C)CC3)cc2c(OC)c1OC | -1.7 | 67.3 | 14.6% | / | 20.3% | -5.7
C=C(Cl)COc1ccc2c(C)cc(=O)oc2c1 | 23.1* | -5.0 | ? | 62.1% | 92.5% | +

High-throughput results deposited in PubChem by National Center for Advancing Translational Sciences (NCATS).
